rat GALR2 agon: agonists of rat galanin receptor 2 (GALR2). actives 0.5% (n = 16,000). cell-based GALR2 agonist screen. activation, % at 10 µM. Galanin receptor type 2 (Rattus norvegicus), O08726; in the data active means activation above about 15%
S1P1 agonist: activates the human S1P1 receptor | S1P1 agonist cell-based reporter assay | Sphingosine 1-phosphate receptor 1 (Homo sapiens), P21453 | activation, % at 4.5 µM | actives 1.5% (n = 16,000); in the data active means activation above about 80%
KOR antag MB: antagonists of human kappa opioid receptor OPRK1, Maybridge library; AID 652031, 2013; actives 0.4% (n = 16,000); OPRK1 cells, antagonist mode, fluorescence readout; inhibition, % at 9 µM; in the data active means inhibition above about 50%
TLR4-MyD88 inh: inhibitors of human TLR4-MyD88 binding; Toll-like receptor 4 (Homo sapiens), O00206; Cell-based TLR4-MyD88 binding inhibition assay; inhibition, % at 10 µM; actives 0.06% (n = 16,000); AID 811, 2007; in the data active means inhibition above about 45%
Starred values were filed as active, the others as inactive. Hits are enriched below; roughly 2.5% of the tested compounds scored in any of these assays.

SMILES	rat GALR2 agon	S1P1 agonist	KOR antag MB	TLR4-MyD88 inh
Cc1nc2nc(N)[nH]c(=O)c2nc1C	-6.0	110.9*	-7.5	23.4
O=[N+]([O-])c1ccc(-c2ccc(/C=N/NC(=S)Nc3cccc(F)c3)o2)cc1	-21.0	72.5	151.8*	8.6
Cc1onc(-c2c(F)cccc2Cl)c1C(=O)Oc1ccccc1	-12.3	95.4*	1.6	-7.4
CCOC(=O)C(NC(=O)c1cccnc1)(Nc1ccccc1)C(F)(F)F (stereo not drawn)	-4.8	9.1	9.2	-5.9
COC(=O)c1cc(C)c(-c2ccc(-c3ccccc3F)cc2)s1	-8.0	45.7	7.4	5.8
N#Cc1c(C(F)(F)F)c([N+](=O)[O-])c(-c2cccc([N+](=O)[O-])c2)[nH]c1=O	25.1*	-2.5	-15.2	-8.7
Cc1onc(-c2c(Cl)cccc2Cl)c1C(=O)c1ccccc1	-4.5	30.5	-5.3	-1.5
Cc1cc(NC(=O)c2cc(-c3ccccc3)c(C(F)(F)F)s2)on1	-4.3	-5.0	4.2	-6.7
O=C(Nc1ccccn1)c1cc(-c2ccccc2)c(C(F)(F)F)s1	-9.9	87.3*	6.8	-6.5
COc1cc2c(cc1OC)C(C)N(C(=O)c1snnc1C)CC2 (stereo not drawn)	-7.9	-13.4	21.2	-4.9
Cc1nc(-c2cc(C#N)c(NCc3ccccc3)nc2C)cs1	-0.9	84.6*	-40.1	7.8
Cc1ccc(S(=O)(=O)n2nccc2-c2c(C)nc3ccccn23)cc1	-7.1	87.5*	-8.1	-0.6
N#Cc1c(N)nc2[nH]c(=S)[nH]c(=O)c2c1-c1ccc([N+](=O)[O-])cc1	-4.6	7.4	2.9	-3.2

Screens from PubChem BioAssay.
